The source of these data is the supplement of paper PMC6555819.

Holding throughout (test): PBM binding z-score (relative to random genomic background probes); higher = stronger binding; sequences stand for … in GC…GCGATTGACAGCGTAGAATGAAGG
The test system of experiment [1] is PPARg:RXRa DBDmut IVT, anti-RXR (DBD mutation: RXRa K156A/R161A, NR concentration 270 nM, RXRa partner concentration 90 nM). The method, boiled down: (§1)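 Antibodies against each partner of ligand-free nuclear receptor dimers (one per run) detected binding on custom Agilent 4×180K protein-binding microarrays after 1 h incubation. The double-stranded probes had 34-nt variable regions carrying direct-repeat seeds, single-nucleotide variants, half-site ablations and random human genomic background sequences. Binding z-scores, from regression-normalized fluorescence, use the random background probes as reference.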

For experiment [2], the system named is PPARg:RXRa IVT, anti-PPARg (NR concentration 270 nM, RXRa partner concentration 90 nM). The gist of the method:
as §1

Experiment [3] deals with PPARg DBDmut:RXRa IVT, anti-PPARg (DBD mutation: PPARg1 K132A/R137A, NR concentration 270 nM, RXRa partner concentration 90 nM). The gist of the method: as §1
Experiment [4] deals with PPARg DBDmut IVT, anti-PPARg (DBD mutation: PPARg1 K132A/R137A, NR concentration 270 nM). The method, boiled down: as §1
Experiment [5] concerns PPARg homodimer (NR concentration 180 nM). The gist of the method: as §1
Experiment [6] relates to PXR:RXRa (NR concentration 270 nM, RXRa partner concentration 90 nM). The gist of the method:
as §1

Experiment [7] deals with PXR homodimer (NR concentration 270 nM). The gist of the method: as §1
Experiment [8] concerns RARa:RXR (NR concentration 270 nM, RXRa partner concentration 90 nM). The method, boiled down:
as §1

For experiment [9], the system named is RARa homodimer (NR concentration 270 nM). The method, boiled down:
as §1

In experiment [10] the test system is RARb:RXRa (NR concentration 270 nM, RXRa partner concentration 90 nM). The gist of the method:
as §1

In experiment [11] the test system is RARb homodimer (NR concentration 270 nM). The method, boiled down: as §1
Experiment [12] has as its system RARg:RXRa (NR concentration 270 nM, RXRa partner concentration 90 nM). The method, boiled down:
as §1

Experiment [13] concerns RARg homodimer (NR concentration 270 nM). The gist of the method: as §1
In experiment [14] the test system is RXRa DBDmut IVT, anti-RXR (DBD mutation: RXRa K156A/R161A, NR concentration 90 nM). The method, boiled down:
as §1

Experiment [15] relates to RXRa homodimer (NR concentration 180 nM). The method, boiled down:
as §1

For experiment [16], the system named is THRa:RXRa (NR concentration 90 nM, RXRa partner concentration 90 nM). The gist of the method:
as §1

In experiment [17] the test system is THRa homodimer (NR concentration 90 nM). The gist of the method:
as §1

The test system of experiment [18] is VDR:RXRa (NR concentration 270 nM, RXRa partner concentration 90 nM). The gist of the method:
as §1

Experiment [19] concerns VDR homodimer (NR concentration 270 nM). The method, boiled down: as §1

Regarding CCCATTAGTTGACCATAAGGGCAACCGAAGCTCG, the PBM binding z-score was -0.253 in experiment [1]; 0.593 in [2]; 0.0546 in experiment [3]; -0.0766 in experiment [4]; 2.18 in experiment [5]; 0.867 in experiment [6]. Moreover, the PBM binding z-score in experiment [7] was found to be 0.974; in experiment [8], 1.05; in [9], 1.57; in [10], 1.7; in experiment [11], 2.53; in experiment [12], 1.4. Besides, the PBM binding z-score stood at 0.963 in [13]; 0.208 in experiment [14]; 0.666 in [15]; 2.07 in [16]; 1.89 in [17]; 0.855 in [18]. The sequence also returned a PBM binding z-score in [19] of 1.05.
As to CAAACTAGGTCAGAACAGGACAGTGAAGGATGAT, the PBM binding z-score in experiment [1] was 7.14; in experiment [2] it was 7.34; in experiment [3], 4.2; in experiment [4] it was 3.64; in experiment [5] it was 1.77; in [6], 1.06. Further, the PBM binding z-score in [7] was found to be 0.211; in experiment [8] it was 1.32; in experiment [9], 1.02; in experiment [10], 3.24; in [11] it was 2.11; in [12] it was 2.51. For the same sequence, the PBM binding z-score turned out to be 3.33 in [13]; 0.474 in experiment [14]; 1.28 in experiment [15]; 3.7 in experiment [16]; 0.447 in [17]; 0.899 in experiment [18]. The PBM binding z-score in experiment [19] came to 0.417.
As to GGGACGAGGGCAAGTTGATAGCAGAGTTTGATGG, the PBM binding z-score in [1] is 2.39; in [2] it was 2.34; in experiment [3] it was -0.115; in [4], 0.569; in experiment [5] it was 1.21; in experiment [6], 1.15. The PBM binding z-score in [7] is 0.763; in [8], 0.688; in experiment [9], -0.141; in experiment [10], 2.91; in [11], 1.99; in [12], 1.89. Besides, the PBM binding z-score in experiment [13] amounted to 2.46; in experiment [14] it was 2.62; in [15], 1.06; in experiment [16] it was 1.61; in experiment [17], 0.723; in experiment [18], 1.29. The sequence further displayed a PBM binding z-score in [19] of 2.05.
For CCTTACGGGTCACTCCAGGCTATAGCATCGGAGT, the PBM binding z-score in experiment [1] is 2.55; in experiment [2], 3.11; in [3] it was -0.0425; in [4] it was -0.418; in experiment [5], 0.988; in experiment [6] it was 3.3. Besides, the PBM binding z-score in experiment [7] was -0.213; in experiment [8], 3.16; in [9], 0.0642; in experiment [10], 3.51; in experiment [11], 2.51; in [12], 4.03. For the same sequence, the PBM binding z-score in experiment [13] is 4.09; in [14] it was 0.95; in experiment [15], 4.01; in experiment [16], 4.23; in experiment [17] it was -0.482; in experiment [18], 2.98. This sequence also gave a PBM binding z-score in experiment [19] of 0.841.
Consider ATCTCTAGGTAACGAGTTCAGTGAAAGAGAGGAC, for which the PBM binding z-score was 4.09 in experiment [1]; 3.44 in [2]; 0.909 in experiment [3]; 0.668 in experiment [4]; 0.806 in experiment [5]; 2.31 in experiment [6]. Moreover, the PBM binding z-score was 2.89 in [7]; 0.857 in experiment [8]; 0.668 in experiment [9]; 1.35 in [10]; 1.67 in [11]; 1.08 in [12]. Further, the PBM binding z-score in experiment [13] stood at 1.07; in [14], 1.58; in [15] it was 1.01; in experiment [16], 1.97; in experiment [17] it was 1.21; in experiment [18], 3.5. For the same sequence, the PBM binding z-score in experiment [19] is 4.11.
As to CAAACTTGGTCACCGGAAGGTCAAAGTCCGCATG, the PBM binding z-score was 2.35 in experiment [1]; 3.45 in experiment [2]; 0.726 in [3]; 1.15 in experiment [4]; 2.58 in experiment [5]; 4.26 in [6]. Also, the PBM binding z-score amounted to 1.08 in experiment [7]; 4.78 in experiment [8]; 0.786 in [9]; 3.77 in experiment [10]; 4.11 in experiment [11]; 5.35 in [12]. Moreover, the PBM binding z-score in experiment [13] came to 4.2; in [14], 0.79; in [15], 4.16; in experiment [16], 3.05; in [17], 1.24; in experiment [18] it was 3.88. The sequence further showed a PBM binding z-score in [19] of 2.2.
Consider CAGCGTAGGTCAGGGCCAGTATAGGAGGAACGTT, for which the PBM binding z-score was 0.838 in [1]; 1.03 in experiment [2]; -0.58 in experiment [3]; -1.66 in experiment [4]; 0.304 in experiment [5]; 0.605 in experiment [6]. Further, the PBM binding z-score in experiment [7] was -0.644; in [8], 1.04; in experiment [9] it was 0.00652; in experiment [10] it was 3.43; in experiment [11] it was 2.49; in experiment [12], 3.4. The PBM binding z-score in [13] is 4.22; in experiment [14] it was -0.29; in experiment [15], 2.04; in experiment [16] it was 1.24; in experiment [17], -0.0112; in experiment [18], 0.388. Besides, in experiment [19], the PBM binding z-score is -0.494.
